Source: PubChem BioAssay (National Center for Advancing Translational Sciences (NCATS))
Sampled rows, rich in hits. Any-hit rate of the full collection: about 6%.
PLK1 PBD inh = qHTS for Inhibitors of PLK1-PDB (polo-like kinase 1 - polo-box domain): Primary Screen | Plk1 PBD binding of FITC phosphopeptide, fluorescence polarization | Potency, µM, for inactives: max response, negative = inhibition, usual class: inhibitors | 360,000 tested, 2.8% active | AID 720504, 2013; also: series mostly up to about 57 µM; nearly all actives have a fitted effect of over 65% in size
Target sequence (P53350 whole entry, looked up, the tested form may be a part): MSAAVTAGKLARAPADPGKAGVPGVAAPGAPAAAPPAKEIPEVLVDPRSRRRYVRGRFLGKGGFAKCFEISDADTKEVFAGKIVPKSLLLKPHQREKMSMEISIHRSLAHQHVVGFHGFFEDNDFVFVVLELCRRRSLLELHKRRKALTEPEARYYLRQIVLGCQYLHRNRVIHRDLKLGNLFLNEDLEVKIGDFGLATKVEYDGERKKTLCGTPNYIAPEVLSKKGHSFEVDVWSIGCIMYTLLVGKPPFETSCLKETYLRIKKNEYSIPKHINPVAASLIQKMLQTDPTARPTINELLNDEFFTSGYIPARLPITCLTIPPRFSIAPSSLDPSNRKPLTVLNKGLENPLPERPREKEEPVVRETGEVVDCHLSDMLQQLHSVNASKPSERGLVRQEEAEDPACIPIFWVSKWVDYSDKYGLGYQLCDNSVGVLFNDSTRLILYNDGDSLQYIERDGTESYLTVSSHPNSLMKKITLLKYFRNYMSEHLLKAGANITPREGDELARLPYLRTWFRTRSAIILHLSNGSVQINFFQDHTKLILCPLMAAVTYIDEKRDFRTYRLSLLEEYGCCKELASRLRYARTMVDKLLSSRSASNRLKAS
Sfp PPTase inh = qHTS Assay for Inhibitors of Bacillus subtilis Sfp phosphopantetheinyl transferase (PPTase) | AID 1490, 2009 | Potency, µM, inactives show largest response in the series, negative = inhibition, actives largely listed as inhibitors | Biochemical Sfp PPTase activity, qHTS | 4'-phosphopantetheinyl transferase ffp (Bacillus subtilis), Q9F4F7 | 310,000 tested, 3.5% active;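 also: the enzyme is Sfp with the accession as filed and its product quenches rhodamine fluorescence; 0% = enzyme reaction without inhibitor and -100% = no enzyme wells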
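Buffer: 50 mM Hepes-Na pH 7.6, 10 mM MgCl2, 0.01% Nonidet P-40, 0.01% BSA. Enzyme 15 nM, pre-exposed to compound 15 min; substrates then added and fluorescence change tracked over 30 min.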
VDR inh = Inhibitors of the vitamin D receptor (VDR): qHTS; Potency, µM, inactives show max response, negative = inhibition, usual class: inhibitors; Vitamin D3 receptor (Homo sapiens), P11473; VDR-SRC2-3 peptide fluorescence polarization, 2 h; 400,000 tested, 0.93% active; AID 504847, 2011
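Compounds are added to VDR with labelled SRC2-3 coactivator peptide and held 2 h at room temperature. Inhibition of the VDR–peptide interaction is then read as a change in fluorescence polarization.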
Tau fluor counter = Counterscreen qHTS for Inhibitors of Tau Fibril Formation, Fluorescence Polarization; tau K18 P301L Alexa594 fluorescence, heparin fibrillization; Potency, µM (doses to about 57.7 µM), for inactives: at the top dose activity change, negative = decrease; 280,000 tested, 0.93% active; AID 1463, 2008; also: nearly all actives have a fitted effect of over 55% in size
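Human tau K18 P301L (15 uM unlabeled, 0.24 uM Alexa 594-labeled) in 100 mM sodium acetate pH 7 with 20 uM heparin, 6 hr at 37 C. ThT 30 uM added, 1 hr ambient; Alexa 594 FP and total fluorescence read at 555/632 nm.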
Tau ThT inhib = qHTS for Inhibitors of Tau Fibril Formation, Thioflavin T Binding. Microtubule-associated protein tau (Homo sapiens), P10636. Potency, µM (doses to about 57.4 µM), for inactives: top-dose activity, negative = inhibition, actives largely listed as inhibitors. 270,000 tested, 2.1% active. recombinant tau K18 P301L (four-repeat tau fragment), heparin-induced fibrillization, ThT fluorescence. AID 1460, 2008; also: nearly all actives have a fitted effect of over 55% in size
Target sequence (P10636 561-689 P618L limits assumed): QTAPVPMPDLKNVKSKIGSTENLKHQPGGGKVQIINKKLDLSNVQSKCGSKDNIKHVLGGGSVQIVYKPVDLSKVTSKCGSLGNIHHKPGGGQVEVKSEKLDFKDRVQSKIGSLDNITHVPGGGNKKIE
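K18 P301L tau (15 uM + 0.24 uM Alexa 594-tagged), heparin 20 uM, NaOAc pH 7, 6 h 37 C; ThT 30 uM, 1 h RT, ex 450/em 510 nm.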
Tau FP inhib = qHTS for Inhibitors of Tau Fibril Formation, Fluorescence Polarization; Microtubule-associated protein tau (Homo sapiens), P10636; K18 P301L tau heparin fibrillization, Alexa594 FP, 6 h; Potency, µM (top dose mostly 57.7 µM), without a hit: at the top dose activity, negative = inhibition, most hits filed as inhibitors; 280,000 tested, 0.39% active; AID 1468, 2008; also: nearly all actives have a fitted effect of over 55% in size
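Human K18 P301L fragment (15 uM unlabeled plus 0.24 uM Alexa 594-labeled) in 100 mM sodium acetate pH 7 with compound, aggregation induced by 20 uM heparin for 6 hr at 37 C. ThT (30 uM) added for 1 hr, then Alexa 594 FP read.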
The depositor's hits bear a star; ? = inconclusive; / = no result given; ! = not confirmed by another sample; [ ] = another dose, or the depositor's remark. Calls follow the shape of the dose curve; as a rule, active = well fitted curve in the direction sought with a large enough effect; inconclusive = small, poorly fitted or top-dose-only effect, or another doubt; inactive = no such curve, though single readings can be large; an effect the other way counts as inactive or inconclusive. Unless noted, % is scaled to controls: 0 for no effect and ±100 for the full control effect; potency is read from the fitted curve at half-maximal effect.

SMILES | PLK1 PBD inh | Sfp PPTase inh | VDR inh | Tau fluor counter | Tau ThT inhib | Tau FP inhib
COC(=O)[C@@]1(Cc2ccc(F)cc2)[C@H]2c3cc(C(=O)N(C)C)n(Cc4ccc(C)c(F)c4F)c3C[C@H]2CN1C(=O)c1ccccc1 | 5% | 6% | / | -15% | ? | -5%
Cc1ccc(/C=N/n2c(-c3cccc(Cl)c3)n[nH]c2=S)o1 | ? | -8% | 7% | -27% | -15% | 7%
Cc1ccccc1C(=O)NN1C(=O)CSC1=S | -7% | -23% | 19% | -8% | ? | 1%
O=C(Cn1ccc(=O)[nH]c1=O)Nc1ccc(O)c([N+](=O)[O-])c1 | -8% | / | 17% | / | / | /
Cn1cc(/C=C2\SC(=O)N(c3ccccc3)C2=O)c2ccccc21 | -2% | -22% | 9% | -17% | -5% | -5%
Cc1ccc(-c2csc(N/N=C/C=C/c3ccccc3)n2)cc1 | -17% | -23% | -3% | ? | ? | 15%
C#CCCCO/N=C1/C[C@@H](O)[C@@H](O)[C@@H]2[C@@H]3C(=O)N(Cc4ccc5c(c4)OCO5)C(=O)[C@H]3CC[C@@H]12 | / | 1% | / | 0%[11.6 µM] | -4%[11.5 µM] | -2%[11.6 µM]
Cc1ccccc1C(=O)Nc1ccccc1-c1nnn(CC(=O)Nc2ccc3c(c2)OCCO3)n1 | -13% | 56µM* | 2% | ? | 12% | ?
Cc1ccccc1C(=O)Nc1scc(-c2ccc(Br)cc2)c1C(=O)O | 21µM* | / | -1% | / | / | /
CN(CC(=O)NCc1ccc(F)cc1)CC(=O)Nc1ccc(Cl)c(C(F)(F)F)c1 | -11% | 1% | 17% | / | / | /
Cc1cc(C)cc(NC(=O)C(NCCN2CCOCC2)c2ccccc2)c1 (stereo not drawn) | 24µM* | ? | ? | -1% | -3% | -4%
CC1CC(C)(C)CC2(C1)NC(=S)N(c1ccccc1)N2 (stereo not drawn) | -4% | ? | ? | -16% | -20% | -2%
CC(=O)c1sc2nc(-c3cccs3)ccc2c1N | -22% | 50µM* | -3% | ? | 16µM* | -16%
COCCOc1ccc(C(F)(F)F)cc1Nc1nc2ccccc2o1 | 6.7µM* | -10% | ? | ? | ? | ?
Cc1cc(OCCn2cnc3ccccc3c2=O)cc(C(C)C)c1 | 21µM* | 6% | -30% | 5% | -1% | 9%
O=C(C=Cc1ccccn1)c1ccccc1 | ? | / | 20µM* | / | / | /
CCOc1ccc(NC(=O)CSc2nc(-c3cccc(Cl)c3)nc3c2Cc2c(CO)cnc(C)c2O3)cc1 | / | / | -5% | -2% | 2% | -8%
Cc1ccc(NC(=O)CSc2ccc(Br)cc2)cc1S(=O)(=O)N1CCOCC1 | 12µM* | / | -27% | / | / | /
O=C(COC(=O)c1ccccc1O)NCCCc1ccccc1 | 30µM* | -9% | -7% | -16% | -11% | 3%
N#CC1=C(N)C2=CCCC[C@H]2[C@H](c2cccc(F)c2)C1(C#N)C#N | -27% | 10% | ? | -30% | ? | ?
COCCn1c(=O)c(-c2ccc(Cl)cc2)nc2cnc(OCc3ccccc3)nc21 | / | 17% | -5% | / | / | /
COc1cc(C(=O)Nc2nc3c(s2)Cc2c(Br)ccc(OC)c2-3)cc(OC)c1OC | / | / | -9% | -30% | ? | -10%
O=C(Nc1ncc(Cc2ccccc2)s1)C1CCN(C(=O)c2ccco2)CC1 | / | / | -19% | / | / | /
CCC(=O)Nc1cccc(C(=O)/C=C/c2ccccc2)c1 | -21% | ? | 50µM* | 1% | ? | 3%
Cc1ccc(C(=O)CSC2=C(C#N)C(c3ccco3)CC(=O)N2)c(C)c1 (stereo not drawn) | -22% | 50µM* | -8% | -16% | ? | -13%
SMILES | PLK1 PBD inh | Sfp PPTase inh | VDR inh | Tau fluor counter | Tau ThT inhib | Tau FP inhib
CCCn1cc(S(=O)(=O)c2ccc(OC)cc2)c(=O)c2cc(OCC)ccc21 | -11% | 1% | 2% | / | / | /
Nc1nnc(CC(=O)N/N=C/c2ccc(-c3cccc(C(=O)O)c3)o2)s1 | -7% | 40µM* | 0% | 6% | / | -1%
NC(Cc1cccc(-c2ccccc2CP(=O)(O)O)c1)C(=O)O (stereo not drawn) | / | / | 0% | -5% | -8% | 2%
NS(=O)(=O)c1ccc(NC(=S)Nc2ccc(S(=O)(=O)N3CCCC3)cc2)cc1 | ? | 50µM* | 11% | ? | -13% | ?
O=C(Nc1cccnc1)c1cc(-c2cccc(Cl)c2)on1 | 24µM* | 4% | 79µM*! | -27% | -18% | ?
CCCCC/C=C\C/C=C\CCCCCCCCCC(=O)NCCCC(=O)O | / | 27% | -1% | -5% | 0% | -2%
C[C@H](CO)N1C[C@H](C)[C@@H](CN(C)C(=O)Nc2cccc(F)c2)Oc2ncc(Br)cc2C1=O | -2% | / | / | / | / | /
CC(C)OC(=O)CSc1nc(N)c(C#N)c(-c2ccco2)c1C#N | ? | 56µM* | -3% | ? | ? | ?
Cc1cc(C(=O)N/N=C/c2cccc([N+](=O)[O-])c2O)n[nH]1 | -8% | 12% | -2% | -21% | 14µM* | -4%
COc1ccc(-c2cc(C)no2)cc1S(=O)(=O)N1CCc2ccccc21 | / | / | 10% | 28µM*[fluorescent] | ? | 15%
Cc1ccccc1SCC(=O)Nc1ccc(N2CCOCC2)cc1 | 19µM* | 17% | -27% | -18% | ? | 7%
O=C(NCCc1ccccc1)c1c[nH]c2ccc(S(=O)(=O)Nc3ccccc3F)cc2c1=O | / | / | 7% | ? | -6% | 13µM*
CC(=O)c1c(O)cccc1O | / | 25µM* | -17% | / | / | /
CCOc1ccc(Nc2nc(Cc3nnc(SCC(=O)O)o3)cs2)cc1 | -18% | 45µM* | -4% | -20% | ? | 0%
CC1Cc2cc(/C(O)=C3/C(=O)C(=O)N(Cc4ccco4)C3c3cccs3)ccc2O1 (stereo not drawn) | -12% | 28µM* | 1% | 7% | -15% | 7%
Cc1ccc(C)c(-n2ccnc2SCC(=O)c2c(N)n(C3CC3)c(=O)[nH]c2=O)c1 | ? | / | 22% | / | / | /
Oc1ccc(/C=N/Nc2nn3cnnc3c3ccccc23)cc1 | -4% | 56µM* | 0% | ? | / | 8%
CSc1nnc(-c2ccccc2)o1 | -11% | 15% | -11% | -12% | -14% | -2%
